PubChem BioAssay AID1918990 (ICCB-Longwood Screening Facility, Harvard Medical School, 2023)
Screen size: about 29,000 compounds; about 85 (0.3%) were called active.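 The calls were made as follows: active = replicate mean overnight rise in green fluorescent reporter signal, 3 or more SD over negative controls; inactive = the rest.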 This excerpt belongs to a sample that is enriched for actives.

Assay: activators of Burkholderia fixLJ two-component system, primary screen, B. multivorans, GFP reporter (AID 1918990)
Details: B. multivorans fixK-promoter GFP reporter, 18 h; active compounds read high

z-score, inactive:
Cc1ccc2oc3c(c(=O)c2c1)C(c1ccc(O)cc1)N(Cc1ccc2c(c1)OCO2)C3=O (stereo unspecified) -1.07
CCCOc1ccc(CNC(=O)C2CCN(c3nn4c(=O)cc(C)nc4s3)CC2)cc1 0.43
Cc1cccc(C)c1OCC(=O)NC(Cc1c[nH]c2ccccc12)C(=O)O (stereo unspecified) 0.01
CCCN1CCN(CCCNC(=O)Cn2nc(CC)n3c(cc4occc43)c2=O)CC1 0.72
CCC(=O)N1CCc2cc(Br)cc(S(=O)(=O)CCC(=O)NCCc3ccc(OC)c(OC)c3)c21 2.58
CCNC(=O)Cn1nc(C)n2c(cc3c(OC)cccc32)c1=O -1.37
CCOC(=O)C1CCCN(C(=O)Cn2ncc3c(C)n(Cc4ccc(F)cc4)c(C)c3c2=O)C1 (stereo unspecified) 0.33
COc1ccc(-c2nc3ccccc3o2)cc1NC(=O)c1cc([N+](=O)[O-])ccc1N1CCOCC1 -1.81
COc1ccc(C2=NC3(CCCCC3)N(CC(=O)Nc3ccc(C(C)C)cc3)C2=O)cc1 -0.47
COCC1C(NS(=O)(=O)c2ccc(F)cc2C)C2CCOC21 (stereo unspecified) -0.38
CCc1ccc(NC(=O)CN2C(=O)C(c3ccccc3)=NC23CCCCCC3)cc1 -1.83
COc1cc(OC)c(N(C)C(=O)c2cc3c(=O)oc4ccccc4c3s2)cc1Cl -1.12
COc1ccc(CNC(=O)Cc2coc3ccc(C(C)C)cc23)cc1 -1.14
Cc1cccc(C(=O)N2CCC[C@@]3(CN(Cc4ncc(C)[nH]4)CCC3O)C2)c1 (stereo partly specified) 0.68
Cc1c(C(=O)N2CCC3(CC2)OCCCC3O)n(C)c2ccccc12 (stereo unspecified) -0.28
Cc1nc(SCCOc2ccc(Cl)cc2)[nH]c(=O)c1Cc1ccccc1 -1.27
O=C(c1n[nH]c2ccccc12)N1CCc2nc(-c3cccc(F)c3)[nH]c2C1 -1.33
O=C(CSc1nnc(CNC(=O)c2ccccc2)n1-c1ccc(F)cc1)Nc1ccccc1F -1.09
CCC(=O)N1CCc2cc(S(=O)(=O)NCCC(=O)Nc3cccc(C)c3C)ccc21 -0.9
COc1cccc(Cn2c(SCc3ccc(C(=O)N4CCCCC4)cc3)nc3ccncc32)c1 -4.02
Cc1c[nH]c(CNC(=O)COCc2nc3ccc(F)cc3[nH]2)c(C)c1=O -1.57
Cc1[nH]c(=O)[nH]c(=O)c1CC(=O)NCc1ccc(-c2ncon2)cc1 -1.58
COc1ccccc1-c1cc(C(F)(F)F)nc(S(=O)(=O)CCCC(=O)Nc2ccc(F)cc2F)n1 -0.87
O=C(NC1CCCC1Cc1ccc(F)cc1)c1cccc(=O)[nH]1 (stereo unspecified) 0.15
COc1ccc(CNc2nc(-c3ccc(Cl)cc3)nn2S(=O)(=O)c2ccc(C)cc2)cc1 -1.03
CN1CCCn2nc(C(=O)NCCCCc3ccccc3)cc2C1 -1.24
CCOC(=O)c1ccc(-c2ccc(/C=C(\C#N)C(=O)Nc3ccc(OCC)cc3)o2)cc1 0.84
CC(C)Cn1c(=O)c2ccccc2n2c(CCC(=O)N3CCN(c4cccc(Cl)c4)CC3)nnc12 -1.08
COc1c(Cl)cc(C(=O)N(Cc2ccccc2F)C2CCS(=O)(=O)C2)cc1Cl (stereo unspecified) -0.89
CC(=O)N1CCN(Cc2cc(Cl)cc(Cl)c2)C2CS(=O)(=O)CC21 (stereo unspecified) 1.37
CCOC(=O)c1c(NC(=O)/C(C#N)=C/c2ccccc2)sc2c1CCC2 -0.67
